# TLR9-MyD88 block – blocks human TLR9 binding to MyD88. Q9NR96+Q99836. CHO BLA complementation TLR9-MyD88, CCF4 FRET ratio. inhibition, % at 4.98 µM. hit rate 0.21% among 340,000;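 active means inhibition above the mean over all tested compounds plus 3 SD, cut at about 21% in these data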;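 further: 0% = DMSO only wells and 100% = clavulanate BLA inhibitor control wells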
# ABHD5 PLIN5 PPI – ABHD5-PLIN5 protein interaction inhibition; Split G. princeps luciferase complementation, luminescence, 4 h; hit rate 0.78% among 360,000; inhibition, % at 4 µM; AID 602281; Q00G26+Q8WTS1;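 active means inhibition above the mean inhibition across every tested compound plus 3 SD, cut at about 22% in these data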;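 further: 0% = DMSO only wells and the 100% control is not disclosed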
# Exocytosis inh – lytic granule exocytosis inhibition; TALL-104 LAMP-1 surface exposure, flow cytometry; cells stimulated with thapsigargin and PMA; hit rate 0.66% among 360,000; inhibition, % at 10 µM;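 active means inhibition above about 55%, limit read from the data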
# PRMT1 FP inh – PRMT1 (human) inhibition, primary screen; Q99873; hit rate 1.3% among 370,000; recombinant PRMT1, activity-based probe fluorescence polarization; inhibition, % at 2.79 µM;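 active means inhibition above about 21% made by adding two undisclosed values, limit read from the data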
# NOD2-RIPK2 inh – NOD2-RIPK2 protein interaction inhibition. O43353. CHO BLA complementation NOD2-RIPK2, CCF4 ratio. inhibition, % at 4.98 µM. hit rate 0.38% among 360,000. AID 624267; in the data active means inhibition above about 21%;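 further: 0% = vehicle only and 100% = reference blocker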
# Target sequence (O43353 whole entry, looked up): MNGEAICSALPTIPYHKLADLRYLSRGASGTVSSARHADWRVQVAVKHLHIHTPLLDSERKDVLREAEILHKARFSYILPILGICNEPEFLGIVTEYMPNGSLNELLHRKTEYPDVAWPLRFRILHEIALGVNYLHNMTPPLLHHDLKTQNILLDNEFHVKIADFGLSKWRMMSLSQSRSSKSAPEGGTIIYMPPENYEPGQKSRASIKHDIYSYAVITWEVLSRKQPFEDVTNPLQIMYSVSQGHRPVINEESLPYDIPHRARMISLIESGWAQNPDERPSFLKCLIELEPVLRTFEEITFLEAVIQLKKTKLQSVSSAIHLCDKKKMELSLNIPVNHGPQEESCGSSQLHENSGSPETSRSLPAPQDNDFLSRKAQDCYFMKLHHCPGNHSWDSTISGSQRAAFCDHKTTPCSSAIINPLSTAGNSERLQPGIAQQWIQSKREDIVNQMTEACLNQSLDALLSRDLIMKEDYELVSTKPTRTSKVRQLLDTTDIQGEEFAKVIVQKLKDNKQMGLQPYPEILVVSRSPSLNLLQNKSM
# TLR4 MyD88 comp – blocks binding of human TLR4 to MyD88; O00206+Q99836; inhibition, % at 8.4 µM; hit rate 0.18% among 200,000; HeLa CL3-4 TLR4/MyD88 BLA complementation, FRET ratio; AID 861; in the data active means inhibition above about 25%;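 further: 0% = vehicle and 100% = reference inhibitor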
# An asterisk follows results filed as active; . = not tested or not shown. Rows were chosen to be rich in hits. Some 2.6% of all compounds tested hit in one or more screens of this group.
SMILES,TLR9-MyD88 block,ABHD5 PLIN5 PPI,Exocytosis inh,PRMT1 FP inh,NOD2-RIPK2 inh,TLR4 MyD88 comp
C[C@H](CO)N1C[C@H](C)[C@@H](CN(C)C(=O)Nc2ccc(N3CCN(C)CC3)cc2)OCc2cn(nn2)CCCC1=O,.,.,.,4.3,.,.
Nc1nc(SCC(=O)NC2CCCCC2)n[nH]1,5.1,-4.8,76.0*,-0.9,5.2,.
CC(C)[C@@H](NC(=O)OC(C)(C)C)c1cc(C(=O)c2c(-c3ccccc3)[nH]c3ccccc23)c(N)s1,.,17.7,6.8,23.1*,-9.8,.
CCOC(=O)C1CCN(c2nc3c(C)cccn3c(=O)c2/C=C(\C#N)S(=O)(=O)c2ccccc2)CC1,0.3,10.0,84.0*,-2.1,3.6,.
Cc1ccc(C(=S)N2CCN(Cc3ccccc3)CC2)cc1,-0.1,-7.0,-4.6,22.0*,3.0,5.5
NC(=O)c1ccccc1-c1noc(-c2ccccc2F)n1,.,.,.,-0.8,.,.
CC1=CN2C(=N)/C(=C/c3ccco3)C(=O)N=C2S1,-3.0,3.7,-5.6,2.1,2.4,-13.9
CCOc1ccc(N=C2NC(=O)/C(=C/C(=O)OC)S2)cc1,3.0,22.9*,-1.8,1.1,-8.1,-3.1
COc1ccc(N2CCN(CCC(N)=O)CC2)cc1,-0.7,2.7,-1.0,-3.0,-13.7,-8.3
Cc1ccc(NC(=O)c2sc3nc(N4CCOCC4)c4c(c3c2N)CC(C)(C)OC4)cc1,-13.2,-2.3,5.5,22.1*,-2.9,.
CCOC(=O)[C@]12CCCCC/C=C\1N(CCc1ccc(Cl)cc1)C(=O)[C@H]2CC(=O)NCCCCc1ccccc1,.,.,.,3.6,.,.
COC(=O)c1ccc(NCc2cc(O)ccc2O)cc1O,6.7,5.7,43.5,23.1*,10.1,.
O=C(O)c1cc(O)c2c(c1)C(=O)c1cccc(O)c1C2=O,-10.8,0.0,-5.0,32.2*,-5.4,3.5
CCC1CCCCN1C(=S)NN=C(C)c1ccccn1 (configuration not stated),.,.,.,23.6*,.,.
COc1ccccc1OCCn1cc(C#N)c2ccccc21,7.2,-0.8,-2.2,2.3,-11.2,-17.9
Cc1cc(O)c(C(C)C)cc1C1(c2cc(C(C)C)c(O)cc2C)OC(=O)c2ccccc21,-4.2,7.5,88.3*,-0.8,6.9,.
O=C(C[C@H]1C[C@H](C(=O)N2CCOCC2)[C@@]2(CCC3CCCC3)c3[nH]c4cc(-c5ccco5)ccc4c3CCN2C1=O)NCCC1=CCCCC1,-1.1,17.9,0.3,.,0.5,.
COc1cc(OC)c(NC(=O)N2CCOCC2)cc1Cl,13.9,-2.4,0.7,-4.2,-0.1,.
CCN(C(=O)COC(=O)COc1ccccc1Cl)c1c(N)n(Cc2ccccc2)c(=O)[nH]c1=O,-7.5,-2.6,6.8,-5.8,-0.4,.
CCOC(=O)CP(=O)(c1ccccc1)c1ccccc1,5.5,11.9,1.3,4.5,5.5,-4.6
CCOc1cccc2cc(-c3cn4cc(C)ccc4n3)c(=O)oc12,-2.8,0.2,-2.2,-3.7,6.9,-3.0
CC1(C)CC(=O)C2=C(C1)OC(N)=C(C#N)C21CCN(Cc2ccccc2)CC1,-3.6,8.5,0.6,17.9,-6.4,-4.4
O=C(CCCn1cnc([N+](=O)[O-])n1)Nc1cccc(Cl)c1Cl,6.2,-2.3,-2.2,-2.8,-4.7,-11.3
N#Cc1c(Nc2ccc(Cl)cc2)s[nH]c1=O,-6.4,13.1,82.7*,13.9,10.1,.
CCCCCCCCN1C(=O)[C@@H](CC(=O)N2CCCC2)C[C@@]2(C(=O)OC)C1=C[C@H](C1CCCC1)O[C@@H]2C,.,.,.,3.2,.,.
SMILES,TLR9-MyD88 block,ABHD5 PLIN5 PPI,Exocytosis inh,PRMT1 FP inh,NOD2-RIPK2 inh,TLR4 MyD88 comp
Cc1[nH]nc2c1C(c1cccc(C(F)(F)F)c1)N(Cc1ccccc1)C2=O (configuration not stated),.,.,.,4.1,.,.
COc1ccc2[nH]c3c(c2c1)CCNC3c1ccc([N+](=O)[O-])o1 (configuration not stated),5.0,6.9,48.1,23.1*,-5.1,.
CCOC(=O)c1cccc(NC(=O)CN(C)S(=O)(=O)c2ccc(C)c(C)c2)c1,.,.,.,7.6,.,.
Cc1ccc(NC(=O)c2ccc(=O)[nH]n2)cc1S(=O)(=O)Nc1ccc(SC(F)F)cc1,-4.6,-1.8,33.4,46.3*,4.3,.
COCCCN(C(=O)CSc1nc2ccccc2c(=O)n1C)c1c(N)n(Cc2ccccc2)c(=O)[nH]c1=O,-6.2,-0.5,-9.8,22.7*,6.0,.
Cc1ccc(CNCc2cc(Cl)ccc2O)cc1,0.7,4.8,11.4,-1.2,6.2,.
Cc1[nH]c2ccccc2c1CC(=O)Nc1ccc(Nc2ccncc2)cc1,.,.,.,-6.5,.,.
CNc1cccccc1=S,-4.1,-12.1,-1.3,26.3*,-1.4,6.5
CC(CCN1CCC(C(O)(c2ccccc2)c2ccccc2)CC1)Oc1cc(F)cc(F)c1 (configuration not stated),.,.,.,0.1,.,.
O=C(C=Cc1ccc2c(c1)OCO2)c1ccccc1,8.3,17.6,15.8,2.6,-9.3,.
CN(C)S(=O)(=O)c1ccc(SCC(=O)N2CC(=O)Nc3ccccc32)nc1,-7.4,-0.2,-0.7,1.3,2.8,.
COc1cccc(-n2nnnc2S(C)(=O)=O)c1,21.9*,67.8*,80.0*,.,49.0*,7.2
CN1CCc2nc3ccccc3c(C(=O)OCC(=O)N(CCC#N)c3ccccc3)c2C1,2.8,-4.8,14.3,11.7,-1.7,-3.1
COC(=O)c1cccc(NC(=O)/C(=C\c2ccco2)NC(=O)c2ccco2)c1,-6.1,-1.1,20.7,24.6*,1.3,.
C=CCN=Cc1sc2ccc(OCC)cc2c1O,.,.,.,23.7*,.,-7.8
O=C1CC(SCc2nc3ccccc3[nH]2)C(=O)N1c1cccc(Cl)c1 (configuration not stated),1.0,-6.0,-0.2,30.8*,-1.7,0.2
O=S1(=O)CCSC[C@@H](CN2CCCC2)N1,.,.,.,-7.0,.,.
C#CCOCCOCCOCCNc1nc(N2CCN(C(=O)[C@H](CCCCN)n3cc([C@@H](N)CO)nn3)CC2)nc(N2CCN(C(=O)[C@H](Cc3ccc(O)cc3)n3cc([C@@H](N)CC(C)C)nn3)CC2)n1,-1.2,-7.4,67.5*,2.5,-12.3,-5.8
CCOc1cc(C2NC(=S)NC(C)=C2C(=O)Nc2ccccc2)ccc1O (configuration not stated),6.7,0.9,4.4,22.4*,-11.5,.
CCc1c(-c2ccc(F)cc2F)ncn1CCc1ccccc1OC,.,.,.,-0.4,.,.
O=C(O)COc1ccccc1/C=C1\SC(=S)N(/N=C/c2ccccc2O)C1=O,1.6,4.0,4.0,22.5*,-7.3,-7.3
